For 26 compounds, Potency and activity change results are on record in PubChem BioAssay (Tox21).

Where “and” joins values, the source holds several entries; their conditions need not be identical. Equal values may be shown once. Results filed as inconclusive are left out. A structure can be active in one record and inactive in another. Calls of active or inactive are those of the source. Unless noted, calls come from the whole dose curve; as a rule, active = well fitted curve in the direction sought with a large enough effect in the repeat runs; inconclusive = weak or mixed curves; inactive = no such curve, though single readings can be large; an effect the other way counts as inactive or inconclusive.

Experiment [1] can be described thus: qHTS assay to identify small molecule antagonists of the glucocorticoid receptor (GR) signaling pathway - cell viability counter screen (AID 720693). Note: nearly all actives have a fitted effect of over 55% in size. For orientation: qHTS replaces the single test concentration by a dilution series.
Experiment [2] can be described thus: qHTS assay for identifying genotoxic compounds that show differential cytotoxicity against isogenic chicken DT40 cell lines with known DNA damage response pathways - wild type cell line (AID 743012). Note: nearly all actives have a fitted effect of over 60% in size. A digest of the protocol:
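300 wt DT40 cells/well; cpd (DMSO) pintool-transferred after ~0.5 h at 37 C/5% CO2; 40 h incubation; CellTiter-Glo added, 30 min RT; luminescence read.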

Experiment [3] in a line: qHTS assay for identifying genotoxic compounds that show differential cytotoxicity against isogenic chicken DT40 cell lines with known DNA damage response pathways - Rev3 mutant cell line (AID 743014). Note: nearly all actives have a fitted effect of over 55% in size. Note: potency is the fitted concentration of half-maximal effect.
Experiment [4] in a line: qHTS assay for identifying genotoxic compounds that show differential cytotoxicity against isogenic chicken DT40 cell lines with known DNA damage response pathways - Rad54/Ku70 mutant cell line (AID 743015). Note: nearly all actives have a fitted effect of over 60% in size.
A short description of experiment [5]: qHTS assay to identify small molecule antagonists of the androgen receptor (AR) signaling pathway - cell viability counter screen (AID 743033; note: nearly all actives have a fitted effect of over 45% in size).
A short description of experiment [6]: qHTS assay to identify small molecule antagonists of the androgen receptor (AR) signaling pathway using the MDA cell line - cell viability counter screen (AID 743041; note: nearly all actives have a fitted effect of over 45% in size). The method in brief:
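In this qHTS counter assay, fluorescence intensity after CellTiter-Fluor addition indicated viability of MDA-kb2 AR-luc cells given compounds and R1881 for 16 h at 37C.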

Experiment [7] in a line: qHTS assay to identify small molecule antagonists of the thyroid receptor (TR) signaling pathway - cell viability counter screen (AID 743064). Note: nearly all actives have a fitted effect of over 50% in size. The method in brief: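 Viability of T3-stimulated (1 nM final) GH3.TRE-Luc cells is measured by CellTiter-Fluor fluorescence after 23.5 h compound exposure at 37 °C plus 30 min reagent incubation.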
For experiment [8], the target named is Androgen receptor (Homo sapiens) (UniProt P10275). As to the kind of experiment: qHTS assay to identify small molecule antagonists of the androgen receptor (AR) signaling pathway (AID 743035; active = well fitted inhibition curve with a large enough effect in the signal ratio in the repeat runs, not every such curve was filed as active; the % refers to the signal ratio). A digest of the protocol: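 In this cell-based reporter screen, compounds were tested in concentration series against R1881-activated HEK293 cells expressing beta-lactamase under UAS control; after 16 h at 37C, FRET substrate was added and fluorescence read 2 h later.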
Androgen receptor (Homo sapiens), sequence (P10275 whole entry, looked up): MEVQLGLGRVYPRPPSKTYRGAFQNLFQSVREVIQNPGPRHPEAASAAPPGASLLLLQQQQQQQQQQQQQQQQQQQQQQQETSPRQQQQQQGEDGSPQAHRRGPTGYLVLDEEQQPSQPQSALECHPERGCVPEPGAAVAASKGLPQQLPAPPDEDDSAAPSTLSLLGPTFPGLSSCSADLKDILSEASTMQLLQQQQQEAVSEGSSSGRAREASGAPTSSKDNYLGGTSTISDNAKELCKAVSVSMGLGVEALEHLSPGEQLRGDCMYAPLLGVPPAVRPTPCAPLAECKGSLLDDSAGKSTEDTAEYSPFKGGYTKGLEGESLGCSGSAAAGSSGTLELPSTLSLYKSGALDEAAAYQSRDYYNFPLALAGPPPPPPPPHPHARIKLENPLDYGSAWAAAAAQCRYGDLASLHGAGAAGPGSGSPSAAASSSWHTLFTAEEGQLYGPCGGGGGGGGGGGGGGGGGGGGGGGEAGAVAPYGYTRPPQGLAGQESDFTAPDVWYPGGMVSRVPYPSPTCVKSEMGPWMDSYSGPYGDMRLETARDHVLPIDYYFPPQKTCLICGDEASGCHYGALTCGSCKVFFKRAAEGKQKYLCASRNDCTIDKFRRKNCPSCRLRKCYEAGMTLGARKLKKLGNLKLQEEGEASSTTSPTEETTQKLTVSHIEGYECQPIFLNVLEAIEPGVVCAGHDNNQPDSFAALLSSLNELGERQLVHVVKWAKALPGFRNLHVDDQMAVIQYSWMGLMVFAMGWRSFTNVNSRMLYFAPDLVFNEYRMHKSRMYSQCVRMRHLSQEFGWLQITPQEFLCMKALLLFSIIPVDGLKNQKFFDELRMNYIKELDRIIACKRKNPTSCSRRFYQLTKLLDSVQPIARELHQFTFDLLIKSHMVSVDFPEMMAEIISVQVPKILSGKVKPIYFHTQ

Experiment [9] shares this target. Nature of the experiment: qHTS assay to identify small molecule agonists of the androgen receptor (AR) signaling pathway (AID 743036; active = well fitted activation curve with a large enough effect in the signal ratio in the repeat runs, with a control signal flat, not every such curve was filed as active; the % refers to the signal ratio). The method in brief:
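Screening used 2,000 AR-bla HEK293 cells per well, treated 16 h at 37C with test compounds in DMSO alongside positive and DMSO-only controls; beta-lactamase activity was then read by LiveBLAzer B/G FRET fluorescence after 2 h at room temperature.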

The target is the same in experiment [10]. Nature of the experiment: qHTS assay to identify small molecule agonists of the androgen receptor (AR) signaling pathway using the MDA cell line (AID 743040; note: nearly all actives have a fitted effect of over 20% in size). The note with it: MDA-kb2 AR-luc cells, MMTV luciferase, 16 h, stronger effect = higher value. A digest of the protocol: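 Cell-based luciferase reporter: MDA-kb2, MMTV promoter (AR + GR response elements). 16 h compound exposure at 37C; ONE-Glo, 30 min RT, luminescence.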
% is set by controls: 0 for no effect and ±100 for the full control effect.

Regarding `CCN(CC)CCNC(=O)c1ccc(N)cc1`, the Potency entry in experiment [1], in [2], in experiment [3], in experiment [4], in experiment [5] and in [6] was “inactive” throughout. For the same compound, the Potency entry in experiment [7] is “inactive”.
Consider `O=[N+]([O-])c1ccccc1C(F)(F)F`, for which the Potency result in experiment [1], in experiment [2], in [3], in experiment [4], in experiment [5] and in [8] was “inactive” each time. The Potency result in experiment [9], in experiment [6] and in experiment [7] was “inactive” in each case. Besides, the activity change in experiment [10] (at 70.3 µM (top of the series)) is 0.939% (inactive) and 0.0136% (inactive).
As for `OCC(CO)(CO)CO`, the Potency result in [1], in experiment [2], in [3], in experiment [4], in experiment [5] and in experiment [6] was “inactive” throughout. Moreover, in experiment [7], the Potency entry was “inactive”.
For the compound `COc1ccc(N)c(OC)c1`, the Potency result in experiment [1], in experiment [2], in experiment [3], in experiment [4], in experiment [5] and in [6] was “inactive” throughout. Moreover, the Potency entry in experiment [7] was “inactive”.
Regarding `CC(C=O)Cc1ccc(C(C)(C)C)cc1` (centres undefined), the Potency entry in experiment [1], in [2], in experiment [3], in experiment [4], in experiment [5] and in experiment [8] was “inactive” in each case. In addition, the Potency result in [9] and in experiment [6] was “inactive” in each case. In experiment [10] (at 70.3 µM (top of the series)), the activity change is -2.03% (inactive) and -1.92% (inactive).
Turning to `OB(O)O`, the Potency result in experiment [1], in [2], in experiment [3], in experiment [4], in experiment [5] and in experiment [6] was “inactive” in each case. The Potency result in [7] is “inactive”.
Consider `Cc1cccc(C)c1[N+](=O)[O-]`, for which the Potency result in [1], in experiment [2], in experiment [3], in [4], in experiment [5] and in experiment [6] was “inactive” throughout. Besides, the Potency result in [7] is “inactive”.
With `CCCN(CCC)C(=O)SCC`, the Potency result in [1], in [2], in [3], in experiment [4], in experiment [5] and in experiment [8] was “inactive” throughout. The Potency entry in experiment [9], in experiment [6] and in [7] was “inactive” each time. Besides, the values for the activity change in experiment [10] (at 70.3 µM (top of the series)) and in experiment [10] (at 95 µM (top of the series)) were 1.01% (inactive) and -1.98% (inactive), respectively.
Turning to `CN1CCCC1=O`, the Potency entry in experiment [1], in [2], in experiment [3], in [4], in experiment [5] and in experiment [6] was “inactive” each time. In [7], the Potency result was “inactive”.
Take `COC(=O)/C=C\C(=O)OC`: the Potency entry in experiment [1], in experiment [2], in experiment [3], in experiment [4], in experiment [5] and in experiment [6] was “inactive” each time. In experiment [7], the Potency result is “inactive”.
In the case of `CC(=O)OCc1ccc2c(c1)OCO2`, the Potency entry in experiment [1], in [2], in experiment [3], in experiment [4], in experiment [5] and in experiment [6] was “inactive” each time. The Potency entry in experiment [7] was “inactive”.
With `O=C1CCCCCCCCCCC1`, the Potency entry in [1], in [2], in [3], in [4], in experiment [5] and in experiment [6] was “inactive” each time. Moreover, in experiment [7], the Potency result is “inactive”.
Regarding `CC(=O)CC(=O)N(C)C`, the Potency entry in [1], in [2], in experiment [3], in experiment [4], in experiment [5] and in experiment [6] was “inactive” each time.
Regarding `OC1CCCCC1`, the Potency entry in [1], in experiment [2], in experiment [3], in experiment [4], in experiment [5] and in experiment [6] was “inactive” each time. Further, in [7], the Potency result was “inactive”.
In the case of `Cc1ncc(CO)c(CO)c1O`, the Potency result in experiment [1], in experiment [2], in experiment [3], in [4], in experiment [5] and in [6] was “inactive” in each case. In experiment [7], the Potency result was “inactive”.
As to `Nc1cccc(C(F)(F)F)c1`, the Potency result in experiment [1], in experiment [2], in [3], in experiment [4], in [5] and in [6] was “inactive” in each case. In addition, the Potency entry in experiment [7] was “inactive”.
Take `C=C(CC(=O)O)C(=O)O`: the Potency result in experiment [1], in [2], in experiment [3], in experiment [4], in experiment [5] and in [6] was “inactive” each time. The Potency result in experiment [7] is “inactive”.
For the compound `COc1c(Cl)ccc(Cl)c1C(=O)O`, the Potency result in experiment [1], in [2], in experiment [3], in experiment [4], in experiment [5] and in [6] was “inactive” in each case. For the same compound, in [7], the Potency entry is “inactive”.
For `C[Si](C)(C)N[Si](C)(C)C`, the Potency entry in experiment [1], in experiment [2], in experiment [3], in experiment [4], in experiment [5] and in [6] was “inactive” in each case. Also, the Potency entry in experiment [7] was “inactive”.
In the case of `CC(=O)OCCC(C)C`, the Potency entry in experiment [1], in experiment [2], in [3], in experiment [4], in experiment [5] and in [6] was “inactive” each time. The Potency result in experiment [7] is “inactive”.
For `Cc1ccc(C(C)C)cc1`, the Potency result in experiment [1], in experiment [2], in experiment [3], in experiment [4], in experiment [5] and in experiment [8] was “inactive” each time. The Potency entry in experiment [9], in [6] and in experiment [7] was “inactive” in each case. The values for the activity change in experiment [10] (at 70.3 µM (top of the series)) and in experiment [10] (at 95 µM (top of the series)) were 1.12% (inactive) and 0.115% (inactive), respectively.
With `CC(=O)c1nccs1`, the Potency entry in experiment [1], in experiment [2], in experiment [3], in experiment [4], in experiment [5] and in experiment [6] was “inactive” each time.
Take `Clc1cccc(Cl)c1NC1=NCCN1`: the Potency result in [1], in experiment [2], in experiment [4], in [5], in experiment [6] and in experiment [7] was “inactive” in each case. Also, the Potency entry in [3] is “inactive and 61.1 µM (active)”.
For `CCCCC(CC)COC(=O)c1ccc(C(=O)OCC(CC)CCCC)cc1` (centres undefined), the Potency result in [1], in experiment [2], in experiment [3], in [4], in [5] and in [8] was “inactive” each time. In addition, the Potency entry in experiment [9], in [6] and in experiment [7] was “inactive” each time. For the same compound, the activity change in [10] (at 70.3 µM (top of the series)) was 2.15% (inactive) and 1.01% (inactive).
`CC(C)(CO)CO`: the Potency result in experiment [1], in experiment [2], in experiment [3], in experiment [4], in experiment [5] and in experiment [8] was “inactive” throughout. Further, the Potency entry in experiment [9], in experiment [6] and in experiment [7] was “inactive” each time. For the same compound, in experiment [10] (at 70.3 µM (top of the series)), the activity change is 0.0392% (inactive) and -0.381% (inactive).
`COc1ccc([C@@H]2CC(=O)c3c(O)cc(O[C@@H]4O[C@H](CO[C@@H]5O[C@@H](C)[C@H](O)[C@@H](O)[C@H]5O)[C@@H](O)[C@H](O)[C@H]4O)cc3O2)cc1OC`: the Potency result in experiment [1], in [2], in experiment [3], in experiment [4], in [5] and in experiment [6] was “inactive” each time. In experiment [7], the Potency entry was “inactive”.
